Data published in the supplement of paper PMC6555819.

Tests used:
Assay in all cases: PBM binding z-score (relative to random genomic background probes); higher = stronger binding; sequences stand for … in GC…GCGATTGACAGCGTAGAATGAAGG
[1] = test system: RARb homodimer (NR concentration 270 nM)
Procedure, shortened: (§1)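 Each nuclear receptor dimer, without ligand, was incubated for 1 h on custom Agilent 4×180K protein-binding microarrays. Binding was detected with antibodies against each partner (one per run), and scanned fluorescence was regression-normalized. The binding z-scores are referenced to random human genomic background probes.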

[2] = test system: RARg:RXRa (NR concentration 270 nM, RXRa partner concentration 90 nM)
Procedure, shortened: as §1

[3] = test system: RARg homodimer (NR concentration 270 nM)
Procedure, shortened: as §1

[4] = test system: RXRa DBDmut IVT, anti-RXR (DBD mutation: RXRa K156A/R161A, NR concentration 90 nM)
Procedure, shortened: as §1

[5] = test system: RXRa homodimer (NR concentration 180 nM)
Procedure, shortened: as §1

[6] = test system: THRa:RXRa (NR concentration 90 nM, RXRa partner concentration 90 nM)
Procedure, shortened: as §1

[7] = test system: THRa homodimer (NR concentration 90 nM)
Procedure, shortened: as §1

[8] = test system: VDR homodimer (NR concentration 270 nM)
Procedure, shortened: as §1

Sequence	PBM binding z-score [1]	PBM binding z-score [2]	PBM binding z-score [3]	PBM binding z-score [4]	PBM binding z-score [5]	PBM binding z-score [6]	PBM binding z-score [7]	PBM binding z-score [8]
TAGCCTAGGTCATGTGGGCCAGTATAGTGTCGGC	3.33	3.77	4.65	0.816	3.13	2.97	1.48	0.672
CAGCCTAGGGCAGGGCCAGTATAGGAGGAACGTT	0.0483	-0.0952	0.654	-1.36	-0.507	-0.901	-0.998	-0.621
CCTTACGGTTCACTCCAGGTTATAGCATCGGAGT	1.62	1.48	0.86	3.44	1.89	4.66	1.33	3.65
TTGCCTAGGTCATTCAGGGGCCAGTATAGAAAGC	3.3	6.09	4.46	2.14	2.76	3.48	0.747	1.75
CCGGCTGGGGCAGAAAGGTTACCATACCATCCGG	2.18	1.68	1.35	-1.28	1.74	0.969	-0.459	-0.229
AGAATGAGGTTACCAAAGATAAGGGAAACGCTTG	0.456	1.85	1.54	1.02	2.18	2.55	0.618	0.393
TTACCAAGGTGAAAGGTCGTGGATGCACGCCTTG	2.98	5.09	2.53	0.256	6.85	3.45	0.939	0.435
GGAACTAGGGCAAGTTGATAGCAGAGTTTGATGG	1.11	0.675	1.21	1.07	0.0337	0.0165	-0.214	0.251
CGTCCAAAGTCATAGGAGGTCAGTGAAGACAGAT	3.55	2.71	2.75	0.438	1.96	4.28	0.808	1.55
GGAACGAGGGCATTCGCGTTGATAGCATGGCGAT	0.582	0.978	1.21	2.75	0.746	1.08	-0.426	1.79
ATCTATAGGTAACCAAGTTCAGTGAATGCCGAAC	1.42	0.853	0.891	1.04	0.806	1.05	0.378	2.84
TCTCGGAGAACACGAAGGTCAGAGCTTTCCAGAG	2.86	1.7	1.58	0.25	1.61	1.18	-0.552	-0.097
CCTCGGAGGACACAAGGTCAGAGCTGTCCGCTTT	3.68	3.85	3.74	0.757	2.07	3.65	1.57	0.992
GCTAGTTGGTCAGTAGAAGGTCACACACCGGTCG	4.34	4.23	3.7	0.334	3.35	2.75	1.59	1.32
TAGCCTAGGTCATGGGCCATTATACCACGCGAAC	3.25	4.27	4.52	0.45	3.75	3.17	1.37	0.862
CGAACTAGTTCATTGACAGGACAGTGAATAGTAA	0.576	1.79	1.11	3	0.234	0.837	-0.237	2.01
ACAGACAGGTGATGAAGGTAAGTCAGGCTATCAT	0.406	0.153	0.428	-0.263	0.248	0.617	-0.25	-0.186
TATACAGGGTAAAAGGCCAGAGTACGAATGTCGA	1.6	1.56	1.59	-0.337	1.11	0.651	-0.663	0.418
GCTGCTAGGTCACGTTGGTCAGCTAACGGGTACG	3.68	4.37	5.6	1.5	3.09	3.38	1.79	0.836

Sequence	PBM binding z-score [1]	PBM binding z-score [2]	PBM binding z-score [3]	PBM binding z-score [4]	PBM binding z-score [5]	PBM binding z-score [6]	PBM binding z-score [7]	PBM binding z-score [8]
ATCTCTAGGAAAGACTCAGTTCAGTGAAGAACGC	0.415	-0.181	0.129	0.549	-0.107	0.203	0.155	1.33
TCATATAGGTAAAAGCTGAAAGTCGGTGTGGTAA	-0.59	-0.0558	-0.318	1.45	0.496	-0.258	-0.715	-0.102
TCTTGTAGATCAATAGAGGTTAGGAAAGTGCGCT	0.826	0.947	0.486	0.658	1.29	2	-0.0407	0.48
ACTATTAGTTGACTTAGGGCAACCGCTACGACGC	0.908	0.58	0.586	0.636	0.331	1.39	0.625	0.173
CGTCCAAGGTCAAAGGTCTGTGAAGAGATGACGG	4.1	6.32	6.12	4.3	6.84	4.04	2.11	3.09
TCGAGTAGCTTAGGGGCATTCAGAATGGCGTCGA	0.0653	-0.284	-0.446	0.27	0.216	0.657	-0.487	0.282
TCTCGGAGGACACGGAGGTCAGAGCTTTCCAGAG	3.7	3.54	3.91	0.792	2.47	3.34	1.77	2
AGAATGAGGTTACCAAAGATCCGGGAAACGCTTG	0.848	1.96	1.65	1.05	2.5	2.61	0.714	0.252
TCGAGTATGTTAGGGGCATTCAGAATGGCGTCGA	0.285	-0.134	-0.085	1.26	0.27	0.709	-0.0845	1.66
TAGCCTAGATCATGGGCCAGTATACCACGCGAAC	-0.389	-0.301	-0.388	-0.748	-0.39	-0.674	-0.848	-0.532
TCTATGAGTTGAAGGGCAACCGACGAGTCCGTTT	1.12	0.637	0.461	1.55	0.971	0.511	-0.405	1.57
GGAACGAGTGCAAGTTGATAGCAGAGTTTGATGG	-0.0389	-0.00885	0.227	3.42	0.155	-0.241	-0.787	2.87
GCGACTCGGGCATCAGCAGGTTACCATAACTTAA	0.226	0.257	0.0755	-0.281	0.133	0.266	-0.36	-0.501
TCTAGTTGGTCAAAGGTCACACAATCGAAATGCG	5.17	7.33	7.01	1.98	8.48	4.11	2.21	3.09
GCAGACAGGTGAAACGGAGGTAACTCAGGGTGGC	0.345	1.4	0.25	-0.66	0.757	1.83	-0.0224	-0.566
AGAACGAGGGCACGCTGAATTGATAGCAGAGTAG	0.888	1.78	2.36	1.73	1.18	1.53	-0.215	0.542
TCAGACAAGTGAAGGTAACTCAGGTACGCAGTCG	-0.322	0.211	0.249	1.1	0.825	1.1	-0.375	-0.0282
ATATGTAGGTTATCGGGTGATTCAGTTTGCGCAT	1.27	0.897	0.751	0.935	1.26	1.27	1.49	0.83
CCAGACAGGTGAGAAGGTAACTCATCCTCGATTA	0.437	0.511	0.745	0.48	0.529	0.505	0.345	-0.146

Sequence	PBM binding z-score [1]	PBM binding z-score [2]	PBM binding z-score [3]	PBM binding z-score [4]	PBM binding z-score [5]	PBM binding z-score [6]	PBM binding z-score [7]	PBM binding z-score [8]
TCATATCGGTAAACAGGTGAAAGTCCGTAAGTTA	0.664	0.475	0.211	1.26	0.834	0.552	0.248	0.533
GCAGACAGGAGAAACGCAGGTAACTCAGGGTGGC	-0.808	-0.38	-0.484	-0.907	-0.112	0.301	-0.985	-0.432
TCATATAGGTAAAGGAGAAAGTCGAACGATATGA	-0.643	0.547	0.358	0.825	0.676	-0.227	-0.866	-0.11
TCTTGTGGATCAACAGGAGGTTAAGAAAGATCGA	0.619	1.18	0.266	0.248	0.985	1.01	-0.626	0.119
GGAACGAGGGCAAGTTGGTAGCAGAGTTTGATGG	1.6	1.27	2.08	2.05	0.826	1.41	0.26	1.91
GATACTGGGTCAAGGCCAGAGTACGCGTATTGAT	2.91	3.4	3.58	-0.138	2.62	2.09	0.289	0.679
ACTGACGGGTCAACGAGGTTATAGCACGCGTATA	3.27	4.88	4.97	1.69	5.11	3.63	0.781	3.7
GCTGCTAGGTCAGGTTCGTCAGCTAACGGGTACG	2.25	2.25	3.35	1.63	1.24	1.94	0.323	2.58
TCTTGTAGATCAACACGAGGTTAAGAAAGATCGA	0.596	0.823	0.361	0.555	1.07	1.57	0.0132	0.099
TCATATAGGTTAATGCTAGGTGAAAGTCCGATCT	1.41	1.98	1.16	1.64	1.48	2.53	1.08	0.748
GGAACGAGGGCATTGGAGTTGATAGCATGGCGAT	1.04	1.13	1.42	2.75	0.72	1.9	-0.24	2.58
ATCGAAAGGTCGAGGTGACTATAGAGAAAGGGAA	2.73	4.4	4.53	1.37	4.45	2.9	0.607	0.269
ACTAGCAGGCCACGTTTGGGTCACTCAAACAAAG	1.91	2.05	1.58	-0.109	0.813	2.64	1.28	-0.0731
CCAGACAGGTGAGAAGGTACCTCAGCCTCGATTA	0.101	0.161	0.0168	0.0456	0.155	0.0348	0.0556	-0.352
CCAGACAGGTGATAAGGTAACTCAGCCTCGATTA	0.435	0.392	0.586	0.284	0.276	1.77	1.72	0.103
ACAGACACGTGATGAAGGTAACTCAGGCTATCAT	-0.0735	0.142	0.316	0.207	0.38	0.724	0.228	-0.42
GCGACTGGGGCATCAGCAGGTCACCATAACTTAA	3.25	3.79	2.47	-0.121	2.14	3.02	1.44	0.619
TTACCAAGATGAAAGGTCGTTGATGCACGCCTTG	1.55	1.58	0.973	0.753	2.49	1.27	-0.262	1.53
AGAATGAGGCTATACGTAGATCAGGGAAGAAAGT	-0.0625	0.222	0.232	-0.0879	-0.0272	0.084	-0.165	-0.0917
